# Columns and labels:
# Assay in all cases: protein-binding microarray (PBM); PBM: ~300 nM protein, 6 mM HEPES pH 7.8, 80 mM KCl, 0.5 mM EDTA, 0.5 mM EGTA, 6% glycerol, 35 ng/ul poly-dIdC, 1% milk, 1 h, room temperature; Ap Aiptasia and Nv Nematostella (sea anemones) / Co Capsaspora / Aq Amphimedon (sponge) / Dm Drosophila / Hu human; RHD is the Rel homology domain; high values mean tight binding
# Settings in all cases: dsDNA, one strand shown
# [1] = target: T1, GST-Ap-NF-kB RHD (Exaiptasia pallida (Aiptasia), UniProt A0A913YAJ5 2-422)
# T1 sequence: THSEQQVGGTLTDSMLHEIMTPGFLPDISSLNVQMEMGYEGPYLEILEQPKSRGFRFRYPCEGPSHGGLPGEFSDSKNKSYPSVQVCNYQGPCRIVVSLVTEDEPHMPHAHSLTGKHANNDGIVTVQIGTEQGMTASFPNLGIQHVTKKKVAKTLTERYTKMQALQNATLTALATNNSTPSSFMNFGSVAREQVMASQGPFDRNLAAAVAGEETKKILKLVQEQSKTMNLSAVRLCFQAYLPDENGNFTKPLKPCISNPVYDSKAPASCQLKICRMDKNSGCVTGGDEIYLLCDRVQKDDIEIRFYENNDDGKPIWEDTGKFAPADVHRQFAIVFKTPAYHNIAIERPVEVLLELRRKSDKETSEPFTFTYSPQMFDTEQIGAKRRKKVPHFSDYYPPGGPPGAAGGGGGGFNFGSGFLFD
# [2] = target: T2, GST-Nv-NF-kB (Cys allele) (Nematostella vectensis, UniProt E5G601 2-411)
# T2 sequence: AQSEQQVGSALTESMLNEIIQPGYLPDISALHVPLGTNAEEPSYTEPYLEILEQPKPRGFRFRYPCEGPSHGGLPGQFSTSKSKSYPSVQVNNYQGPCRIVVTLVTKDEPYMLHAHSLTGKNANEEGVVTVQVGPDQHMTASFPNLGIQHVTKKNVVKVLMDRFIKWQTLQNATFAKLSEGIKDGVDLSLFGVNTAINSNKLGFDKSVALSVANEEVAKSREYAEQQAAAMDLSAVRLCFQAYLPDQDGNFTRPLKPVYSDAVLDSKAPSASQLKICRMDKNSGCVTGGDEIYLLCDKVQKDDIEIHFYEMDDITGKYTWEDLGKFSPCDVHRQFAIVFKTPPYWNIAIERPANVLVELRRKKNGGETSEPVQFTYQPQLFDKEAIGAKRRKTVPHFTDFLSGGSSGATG
# [3] = target: T3, GST-Co-NF-kB (Capsaspora owczarzaki, UniProt F1ARL5 200-546)
# T3 sequence: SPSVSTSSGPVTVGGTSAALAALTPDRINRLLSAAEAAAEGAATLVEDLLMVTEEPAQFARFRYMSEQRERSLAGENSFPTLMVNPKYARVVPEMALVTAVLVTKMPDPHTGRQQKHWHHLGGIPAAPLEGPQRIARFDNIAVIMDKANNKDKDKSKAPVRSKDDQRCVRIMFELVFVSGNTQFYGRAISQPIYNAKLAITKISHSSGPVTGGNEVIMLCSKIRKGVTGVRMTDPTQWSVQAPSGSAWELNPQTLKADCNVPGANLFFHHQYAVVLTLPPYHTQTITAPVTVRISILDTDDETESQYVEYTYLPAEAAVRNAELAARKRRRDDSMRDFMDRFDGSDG
# [4] = target: T4, GST-Dm-Relish (Drosophila melanogaster, UniProt Q94527 99-473)
# T4 sequence: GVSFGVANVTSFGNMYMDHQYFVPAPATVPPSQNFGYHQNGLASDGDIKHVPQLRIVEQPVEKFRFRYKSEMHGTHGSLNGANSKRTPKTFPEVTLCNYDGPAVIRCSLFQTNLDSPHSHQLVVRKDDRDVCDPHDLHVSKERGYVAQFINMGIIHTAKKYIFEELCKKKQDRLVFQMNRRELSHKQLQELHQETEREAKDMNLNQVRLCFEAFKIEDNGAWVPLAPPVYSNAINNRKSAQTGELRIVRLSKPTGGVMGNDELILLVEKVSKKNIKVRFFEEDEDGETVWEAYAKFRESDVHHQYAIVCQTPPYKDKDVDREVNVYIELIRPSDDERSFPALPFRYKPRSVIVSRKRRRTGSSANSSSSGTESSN
# [5] = target: T5, GST-Aq-NF-kB (Amphimedon queenslandica, UniProt A9Y5G7 2-389)
# T5 sequence: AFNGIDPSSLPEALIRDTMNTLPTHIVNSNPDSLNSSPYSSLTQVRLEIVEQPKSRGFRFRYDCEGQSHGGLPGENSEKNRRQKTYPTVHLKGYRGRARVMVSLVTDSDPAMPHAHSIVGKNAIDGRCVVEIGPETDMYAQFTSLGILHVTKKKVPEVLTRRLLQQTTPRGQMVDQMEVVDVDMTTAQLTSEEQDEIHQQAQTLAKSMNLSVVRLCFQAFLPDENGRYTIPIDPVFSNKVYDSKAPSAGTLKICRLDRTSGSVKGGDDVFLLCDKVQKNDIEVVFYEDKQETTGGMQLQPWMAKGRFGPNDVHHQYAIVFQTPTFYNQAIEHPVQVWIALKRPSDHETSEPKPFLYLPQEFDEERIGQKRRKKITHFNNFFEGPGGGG
Sequence,binding signal [1] [z-score],binding signal [2] [z-score],binding signal [3] [z-score],binding signal [4] [z-score],binding signal [5] [z-score]
CCGATTAACATCAGGGGGTACCCTGATGTTAATCGGGTCTTGATTCGCTTGACGCTGCTG,7.79,4.44,4.14,6.71,6.6
CCGATTAACATCAGGGGTGGGAATGATGTTAATCGGGTCTTGATTCGCTTGACGCTGCTG,2.31,2.09,3.75,2.17,2.94
CCGATTAACATCAAGGGATTTCCTGATGTTAATCGGGTCTTGATTCGCTTGACGCTGCTG,5.46,5.12,1.32,7.74,6.44
CCGATTAACATCAGGGAAAGTAATGATGTTAATCGGGTCTTGATTCGCTTGACGCTGCTG,3.01,4.93,3.38,2.08,4.25
CCGATTAACATCAATACACCCCCTGATGTTAATCGGGTCTTGATTCGCTTGACGCTGCTG,3.75,2.95,4.19,3.33,3.5
CCGATTAACATCACGTAAATCCCTGATGTTAATCGGGTCTTGATTCGCTTGACGCTGCTG,2.65,2.8,1.01,7.13,3.3
CCGATTAACATCAAGTACCCCCATGATGTTAATCGGGTCTTGATTCGCTTGACGCTGCTG,4.72,2.7,4.36,2.25,2.6
CCGATTAACATCATCCGGGAAAATGATGTTAATCGGGTCTTGATTCGCTTGACGCTGCTG,2.01,3.79,4.53,1.58,2.54
CCGATTAACATCAAACAATTCCCTGATGTTAATCGGGTCTTGATTCGCTTGACGCTGCTG,3.25,5.26,3.45,1.6,4.85
CCGATTAACATCATGCGGGAAAATGATGTTAATCGGGTCTTGATTCGCTTGACGCTGCTG,2.22,3.71,4.47,1.22,2.76
CCGATTAACATCAGGGGGCAAGATGATGTTAATCGGGTCTTGATTCGCTTGACGCTGCTG,2.07,2.14,2.69,1.01,2.76
CCGATTAACATCAGGCACCCCCCTGATGTTAATCGGGTCTTGATTCGCTTGACGCTGCTG,5.14,3.21,2.79,5.16,4.88
CCGATTAACATCAGGGGCACCCCTGATGTTAATCGGGTCTTGATTCGCTTGACGCTGCTG,5.17,3.94,2.5,7.23,7.19
CCGATTAACATCAAGGGGGGGGCTGATGTTAATCGGGTCTTGATTCGCTTGACGCTGCTG,5.13,3.96,4.65,5.21,4.89
CCGATTAACATCAGGGAGTTACCTGATGTTAATCGGGTCTTGATTCGCTTGACGCTGCTG,4.03,5.22,2.38,7.17,7.22
CCGATTAACATCAGGGGGAGTGATGATGTTAATCGGGTCTTGATTCGCTTGACGCTGCTG,5.05,3.63,3.71,1.66,3.44
CCGATTAACATCAGGGGGTACACTGATGTTAATCGGGTCTTGATTCGCTTGACGCTGCTG,4.19,2.66,4.33,3.21,3.31
CCGATTAACATCAGGGGACTATATGATGTTAATCGGGTCTTGATTCGCTTGACGCTGCTG,5.4,4.97,2.59,2.85,4.61
CCGATTAACATCAGGGGGGACAATGATGTTAATCGGGTCTTGATTCGCTTGACGCTGCTG,4.56,4.19,6.09,2.95,4.16
CCGATTAACATCAGGGGACACCCTGATGTTAATCGGGTCTTGATTCGCTTGACGCTGCTG,5.89,4.47,3.91,7.15,6.52
CCGATTAACATCAATATACCCCCTGATGTTAATCGGGTCTTGATTCGCTTGACGCTGCTG,6.61,4.24,6.57,3.69,4.03
CCGATTAACATCAGGGAACTACCTGATGTTAATCGGGTCTTGATTCGCTTGACGCTGCTG,4.91,4.67,1.23,8.33,6.44
CCGATTAACATCAGAATTCCCACTGATGTTAATCGGGTCTTGATTCGCTTGACGCTGCTG,2.58,4.12,2.92,4.09,3.19
CCGATTAACATCAGGGATTTCCATGATGTTAATCGGGTCTTGATTCGCTTGACGCTGCTG,4.13,3.8,1.29,7.94,5.39
CCGATTAACATCAAATATACCCCTGATGTTAATCGGGTCTTGATTCGCTTGACGCTGCTG,4.01,3.4,5.87,2.64,4.15
CCGATTAACATCAATGGGAAAATTGATGTTAATCGGGTCTTGATTCGCTTGACGCTGCTG,1.56,4.28,3.46,1.25,3.05
CCGATTAACATCAGCGAATTCCCTGATGTTAATCGGGTCTTGATTCGCTTGACGCTGCTG,3.47,4.45,2.15,2.72,3.61

# Source: paper PMC5700166
